Experimental findings from PubChem BioAssay (NCI) are described below.

SMILES strings stand for the structures. About 83,000 compounds went through this panel and 20% of them were active in at least one assay; those are over-represented in the sample as a whole.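 Assay: single dose, 48 h. Readout: percent growth (0 = no net growth; negative = cell death). Active: <10.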 A number with no mark means an inactive call. Activity calls are given as the source filed them.

Assay in all cases: NCI-60 one-dose screen, 48 h (100 = growth as untreated, 0 = no growth, -100 = all killed)
Details in all cases: 10 µM unless noted

In assay [1] the test system is HCT-15 colon.
In assay [2] the test system is HT29 colon.
Assay [3] has as its system SNB-75 CNS.
In assay [4] the test system is SNB-19 CNS.
Assay [5] deals with U251 CNS.
Assay [6] concerns PC-3 prostate.
For assay [7], the system named is SK-MEL-5 melanoma.
Assay [8] deals with UACC-62 melanoma.
The subject of assay [9] is LOX IMVI melanoma.
Assay [10] deals with SK-MEL-28 melanoma.
Assay [11] relates to SK-MEL-2 melanoma.
The subject of assay [12] is EKVX NSCLC.
Assay [13] deals with SN12C renal.
The subject of assay [14] is UO-31 renal.
Assay [15] deals with TK-10 renal.
Assay [16] relates to ACHN renal.
Assay [17] deals with CAKI-1 renal.
The test system of assay [18] is A498 renal.
Assay [19] has as its system CCRF-CEM leukemia.
Assay [20] relates to MOLT-4 leukemia.

For `CCO/C=N/C1=C(C#N)C(c2ccc(OC)cc2)c2sc3c(C)cccc3c2O1` (configuration not stated), the growth in assay [1] is 18.2%; in assay [2], 10%; in assay [3] it was 28.2%; in assay [4] it was 28.3%; in assay [5], 22.1%; in assay [6], 9.28% (active). Also, the growth in assay [7] is 39.5%; in [8] it was 17.3%; in assay [9], 34.8%; in assay [10], 55.7%; in assay [11] it was 36.5%; in assay [12] it was 39.9%. The growth in [13] is 25.2%; in assay [14], 34.3%; in assay [15], 78.5%; in assay [16] it was 37.6%; in assay [17] it was 33.3%; in [18], -15.6% (active). In addition, the figures for the growth in assay [19] and in assay [20] were -2.18% (active) and 16.4%, respectively.

In the case of `COc1ccc(S(=O)(=O)NCCCNc2nccc(-c3cn(C(C)(C)C)nc3-c3ccc(Cl)c(OC)c3)n2)cc1`, the growth in [1] was 78.5%; in assay [2] it was 81%; in [3], 50.5%; in assay [4] it was 96.3%; in assay [5], 98.9%; in assay [6] it was 58.3%. Moreover, the growth in [7] is 85.8%; in assay [8], 61.2%; in assay [9], 72.7%; in assay [10] it was 98.9%; in assay [11], 89.7%; in [12], 47.2%. Moreover, the growth in assay [13] was 57.1%; in assay [14], 44.5%; in assay [15], 60.3%; in assay [16], 84.6%; in assay [17] it was 25.5%; in [18] it was 58.7%. Moreover, the growth in assay [20] was 60.6%.

As for `COc1cccc2c1CN(C(=O)c1ccc(O)c(C(=O)N3Cc4ccc(OCCC[P+](c5ccccc5)(c5ccccc5)c5ccccc5)cc4C3)c1)C2`, the growth in [1] was 102%; in assay [2], 100%; in [3], 80.9%; in assay [4] it was 28.3%; in [5] it was 53.6%; in assay [6], 71.7%. Moreover, the growth in assay [7] was 35.7%; in assay [8], 44.4%; in [9], 42.7%; in [10], 63.2%; in assay [11], 61.5%; in assay [12], 52.4%. Further, the growth in assay [13] is 90.4%; in assay [14], 77.3%; in assay [15], 116%; in [16], 96.6%; in assay [17], 82.3%; in [18], 107%. For the same compound, the growth in assay [19] was 71.1%; in [20] it was 93.6%.

On to `Cc1ccc(-n2cc(/C=C/C(=O)c3ccc(O)cc3)c(-c3ccc(S(C)(=O)=O)cc3)n2)cc1`, for which the growth in [1] was 26%; in [2] it was 28.6%; in assay [3] it was 87.5%; in assay [4] it was 75.6%; in assay [5] it was 72.3%; in [6], 69.9%. For the same compound, the growth in assay [7] was 61.7%; in [8] it was 59.6%; in assay [9], 41.9%; in [10], 82.3%; in [11], 101%; in assay [12], 91.4%. Further, the growth was 63.5% in [13]; 76.4% in assay [14]; 117% in [15]; 67.7% in assay [16]; 73.4% in assay [17]; 99.2% in assay [18]. The growth in assay [19] is 48.8%; in assay [20], 34.8%.

On to `CCc1cccc(NC(=O)CNc2cc(S(=O)(=O)N(C)C)cc(C)c2C)c1`, for which the growth was 106% in [1]; 104% in assay [2]; 47% in [3]; 97.3% in [4]; 104% in assay [5]; 81.6% in assay [6]. The growth is 82.8% in [7]; 72.5% in assay [8]; 89.9% in assay [9]; 99.5% in [10]; 102% in assay [11]; 50.7% in assay [12]. Moreover, the growth in assay [13] was 69.4%; in [14], 48.5%; in assay [15], 65%; in assay [16], 91.3%; in assay [17], 50.5%; in assay [18] it was 35.5%. Besides, the growth in [20] was 82.4%.

As for `O=S(=O)(NCCCNc1nccc(-n2cnc3ccccc32)n1)c1ccc(C(F)(F)F)cc1`, the growth in assay [1] is 81.8%; in [2], 96.3%; in assay [3] it was 87.2%; in assay [4], 94.2%; in assay [5] it was 90.8%; in assay [6] it was 66.7%. The growth is 58.8% in assay [7]; 62% in assay [8]; 85.6% in assay [9]; 103% in assay [10]; 97.8% in [11]; 75.1% in assay [12]. Also, the growth was 85.9% in assay [13]; 60.7% in [14]; 95.7% in assay [15]; 87.1% in [16]; 60.5% in assay [17]; 72.1% in assay [18]. For the same compound, the growth in assay [19] was 70.9%; in assay [20], 67%.

As to `COc1ccc(-c2nc3ccc(-c4nnc(SCC(=O)Nc5ccc(C(=O)/C=C/c6ccc(Cl)cc6)cc5)o4)cc3[nH]2)cc1`, the growth in [1] is 86.1%; in assay [2] it was 104%; in [3] it was 94.7%; in assay [4] it was 108%; in assay [5], 94.3%; in assay [6], 94.9%. The growth in assay [7] is 98.9%; in [8] it was 94%; in assay [9], -29.9% (active); in [10], 101%; in assay [11] it was 111%; in assay [12], 99.7%. Besides, the growth in assay [13] is 88.3%; in [14] it was 85.3%; in assay [15], 120%; in assay [16] it was 97.7%; in assay [17], 97.2%; in [18], 84.3%. For the same compound, the growth was 96% in assay [19] and 88.3% in assay [20].

Take `N#Cc1cnc2ccc(-c3cnc4[nH]ncc4c3)cc2c1N1CCc2cc(F)c(Cl)cc21`: the growth was 3.32% (active) in assay [1]; 2.58% (active) in assay [2]; -9.27% (active) in assay [3]; 14.2% in [4]; 20.5% in assay [5]; 6.58% (active) in assay [6]. Besides, the growth in [7] was -37.2% (active); in assay [8], -18.5% (active); in [9], -9.51% (active); in [10], 31.3%; in assay [11] it was -5.98% (active); in [12], -1.26% (active). Moreover, the growth in assay [13] is 9.07% (active); in assay [14], -8.85% (active); in assay [15], 13.1%; in [16], 12.5%; in assay [17], 15.1%; in assay [18], -53.7% (active). Besides, the growth in [20] is 4.01% (active).
